From publication PMC5540273 (PLoS ONE, 2017)

Legend:
Conditions in all cases: concentration: 1 μM, replicates: in singlicate; n = 1
BLK = test system: BLK
BMPR1A = test system: BMPR1A
BMPR1B = test system: BMPR1B
BMPR2 = test system: BMPR2
BMX = test system: BMX
BRAF = test system: BRAF
BRK = test system: T1, BRK
T1 construct: gene PTK6

BRSK1 = test system: BRSK1
BRSK2 = test system: BRSK2
BTK = test system: BTK
BUB1 = test system: BUB1
CAMK1B = test system: CAMK1B
CAMK1D = test system: CAMK1D
CAMK1G = test system: CAMK1G
CAMK1 = test system: CAMK1
CAMK2A = test system: CAMK2A
CAMK2B = test system: CAMK2B
CAMK2D = test system: CAMK2D
CAMK2G = test system: CAMK2G
CAMK4 = test system: CAMK4
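Also: KINOMEscan kinase panel screen.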

SMILES | %Inh (BLK) | %Inh (BMPR1A) | %Inh (BMPR1B) | %Inh (BMPR2) | %Inh (BMX) | %Inh (BRAF) | %Inh (BRK) | %Inh (BRSK1) | %Inh (BRSK2) | %Inh (BTK) | %Inh (BUB1) | %Inh (CAMK1B) | %Inh (CAMK1D) | %Inh (CAMK1G) | %Inh (CAMK1) | %Inh (CAMK2A) | %Inh (CAMK2B) | %Inh (CAMK2D) | %Inh (CAMK2G) | %Inh (CAMK4)
COCCNC(=O)c1ccc(-c2cc(C(=O)NC3CC3)cc(F)c2C)cc1 [GW868318] | 0% | 19% | 19% | 46% | 7% | 10% | 0% | 0% | 18% | 0% | 51% | 5% | 10% | 0% | 14% | 7% | 10% | 8% | 13% | 7%
Cc1ccc(C(=O)NCC(N)=O)cc1-n1c(C)cc(OCc2ccc(F)cc2F)c(Br)c1=O | 14% | 2% | 0% | 0% | 24% | 0% | 23% | 11% | 39% | 0% | 0% | 10% | 36% | 0% | 44% | 9% | 1% | 0% | 0% | 26%
COc1cc2c(cc1OCCN1CCN(C)CC1)ncc1c3ccc(C#N)cc3[nH]c21 | 4% | 0% | 0% | 0% | 0% | 0% | 23% | 4% | 0% | 0% | 100% | 19% | 44% | 16% | 0% | 93.5% | 70% | 92.6% | 86% | 0%
Cc1c(Cn2c(C)nn3c(=O)cc(N4CCOC(C)C4)nc23)cccc1C(F)(F)F (stereo not drawn) [GSK2344444] | 25% | 6% | 0% | 0% | 1% | 0% | 7% | 0% | 0% | 0% | 0% | 10% | 9% | 0% | 0% | 0% | 0% | 0% | 10% | 0%
COc1ccc(S(=O)(=O)NC2CCN(c3cc(C)nc(Nc4cccc(C#N)c4)n3)CC2)cc1.O=C(O)C(F)(F)F [GSK1653539] | 25% | 0% | 0% | 0% | 3% | 0% | 0% | 0% | 0% | 0% | 0% | 1% | 17% | 0% | 0% | 0% | 0% | 6% | 11% | 0%
Cl.Nc1ncnc2occ(-c3ccc(NC(=O)Nc4cc(C(F)(F)F)ccc4F)cc3)c12 [SB-707548] | 44% | 0% | 0% | 1% | 82% | 71% | 3% | 20% | 0% | 21% | 17% | 36% | 23% | 0% | 22% | 0% | 0% | 0% | 25% | 32%
COc1ccc(Nc2nccc(N3CCC(NC(=O)Nc4cc(C)ccc4C)C3)n2)cc1 (stereo not drawn) [GSK1379741] | 0% | 0% | 0% | 0% | 0% | 0% | 5% | 0% | 0% | 0% | 33% | 13% | 0% | 0% | 0% | 0% | 0% | 0% | 0% | 0%
CNc1ncnc2[nH]ncc12 [SKF-18355] | 0% | 6% | 0% | 35% | 0% | 11% | 0% | 0% | 0% | 0% | 20% | 0% | 0% | 0% | 0% | 0% | 0% | 0% | 0% | 0%
Nc1nccc(-c2c(-c3ccc(F)cc3)ncn2C2CCN(CC(F)(F)F)CC2)n1 [SB-236560] | 0% | 0% | 0% | 45% | 0% | 0% | 0% | 40% | 0% | 37% | 49% | 80% | 0% | 2% | 0% | 0% | 0% | 0% | 93.3% | 11%
c1ccc(-c2n[nH]cc2-c2ccnc3ccccc23)nc1 [GW271431] | 49% | 0% | 13% | 0% | 22% | 0% | 22% | 0% | 0% | 0% | 0% | 23% | 28% | 13% | 23% | 0% | 0% | 19% | 25% | 0%
C[C@@H](Oc1cc(-n2cnc3ccc(NC(=O)NC(C)(C)C)cc32)sc1C(N)=O)c1ccccc1Cl [GSK346294] | 0% | 0% | 0% | 5% | 22% | 0% | 17% | 10% | 15% | 6% | 35% | 32% | 19% | 2% | 11% | 9% | 0% | 18% | 23% | 3%
CN(C1=C(c2ccccc2)C(=O)NC1=O)c1ccccc1 [SB-334860] | 0% | 0% | 0% | 0% | 13% | 0% | 2% | 0% | 0% | 0% | 0% | 34% | 3% | 0% | 6% | 7% | 11% | 1% | 3% | 0%
